Structures are written as SMILES. In all, about 16,000 compounds went through this assay and about 2,600 (16%) were called active. About 20% were inconclusive and are not listed. Calls follow the shape of the dose curve; as a rule, active = well fitted curve in the direction sought with a large enough effect; inconclusive = small, poorly fitted or top-dose-only effect, or effect the other way; inactive = no such curve, though single readings can be large or run the other way. A selection follows.
% is scaled to controls: 0 for no effect and ±100 for the full control effect.

The target of the test is Cytochrome P450 2D6 (Homo sapiens) (UniProt P10635). Put plainly: Cytochrome panel assay with activity outcomes. The conditions noted are these: recombinant CYP, pro-luciferin dealkylation, luminescence, p450-cyp2d6; series mostly up to 57.1 µM; activity, negative = inhibition: at the top concentration.
Chain of Cytochrome P450 2D6 (Homo sapiens) (P10635 whole entry, looked up): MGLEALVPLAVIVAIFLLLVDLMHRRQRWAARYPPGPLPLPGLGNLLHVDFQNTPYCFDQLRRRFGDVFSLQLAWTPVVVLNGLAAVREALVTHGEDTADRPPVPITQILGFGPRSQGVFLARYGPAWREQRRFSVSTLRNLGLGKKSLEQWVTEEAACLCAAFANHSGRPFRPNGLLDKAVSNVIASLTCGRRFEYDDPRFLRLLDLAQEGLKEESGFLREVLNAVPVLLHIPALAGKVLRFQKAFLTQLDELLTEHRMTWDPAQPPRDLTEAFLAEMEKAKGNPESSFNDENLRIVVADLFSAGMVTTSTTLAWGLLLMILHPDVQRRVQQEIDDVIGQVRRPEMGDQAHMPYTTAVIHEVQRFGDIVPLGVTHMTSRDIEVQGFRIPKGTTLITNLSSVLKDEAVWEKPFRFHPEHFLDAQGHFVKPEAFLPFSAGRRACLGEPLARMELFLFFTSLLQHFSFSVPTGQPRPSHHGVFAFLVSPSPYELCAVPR
As to `O=c1[nH][nH]c(=S)c(=O)[nH]1`, the activity, negative = inhibition was 0.16% [at 11.4 µM] (inactive). For the compound `CC(=O)NC1C(OCCOc2ccc(Cl)cc2Cl)OC(COC(C)=O)C(OC(C)=O)C1OC(C)=O` (stereo not given), the “activity, negative = inhibition” value is -17.3% (inactive). Same read-out and setting: next, `COC1(OC)N=C(NC(=O)Nc2ccccc2)C2(C#N)C(c3ccccc3)C12C#N` (stereo not given): 0.403% (inactive). The same measure, in the same setting: next, `CCC(C)(C)c1ccc(Oc2cccc(C(=O)O)c2)cc1`: 13.3% [at 11.4 µM] (inactive); `COC(=O)CNC(=O)CCCCC(=O)NCC(=O)OC`: -4.75% (inactive). On the same count and under the same terms, to `O=C(Nc1ccc(-c2csc(-c3ccccc3)n2)cc1)c1ccccc1Cl` belongs 19.1% (inactive); to `CC(C)Cn1cnc2c(SCc3ccccn3)nc(N)nc21`, 6.1% [at 11.4 µM] (inactive); to `Cn1c(=O)c2[nH]c(/N=N\N3CCN(CCO)CC3)nc2n(C)c1=O`, 3.89% [at 11.4 µM] (inactive). In the case of `O=c1cc(-c2ccccc2)oc2cc(O)c(O)c(O)c12`, the “activity, negative = inhibition” value was -2.03% (inactive). For the compound `CC(=O)N1CCC2(CCCN(c3ccccn3)C2)CC1`, the AC50 result was “inactive”.

For the compound `C[N+](C)(C)CC(=O)O`, the “activity, negative = inhibition” value is 3.71% (inactive). As to `CC(C)(O)c1cn(-c2nonc2N)nn1`, the “activity, negative = inhibition” value was 10.6% (inactive).

For the compound `C=CCNc1sc(C(=O)c2ccccc2)c(N)c1C#N`, the “activity, negative = inhibition” value was -15.1% (inactive). As to `O=c1oc2c(CN3CCOCC3)c(O)ccc2c2ccccc12`, the AC50 is 2 µM (active). For `NC1=C(O)C(=O)[C@H](c2c[nH]c3ccc(OCc4ccccc4)cc23)O1`, the activity, negative = inhibition is -2.34% [at 11.4 µM] (inactive). For `O=C(Oc1ccccc1)N1CCC2(CC1)CCN(c1ccccn1)CC2`, the “activity, negative = inhibition” value is -5.69% (inactive). For the compound `Cc1ccc(-n2c(C)cc(C(=O)CSc3n[nH]c(N)n3)c2C)cc1`, the “activity, negative = inhibition” value was -0.813% (inactive).

Take `CCCCN(C)C(=O)c1coc(=O)c2ccccc12`: the “activity, negative = inhibition” value is 23.8% (inactive). As to `COc1cccc(-c2nccc(NCc3ccc(OC)cc3OC)n2)c1`, the half-maximal activity concentration (AC50) is 12.6 µM (active).

`CN(C)Cc1ccccc1-c1ccc2ncnc(NCc3ccccc3)c2c1`: the AC50 was 7.94 µM (active). Turning to `O=C(CCNC(=O)c1ccc(Br)o1)NCc1ccccn1`, the “activity, negative = inhibition” value was -9.12% (inactive). Still for that read-out and setting: next, `O=C(O)CC[C@@H](C(=O)O)N1C(=O)c2ccccc2C1=O`: 6.68% (inactive).

In the case of `Cc1cccc(C(=O)c2ccccc2C(=O)O)c1O`, the “activity, negative = inhibition” value was 13.6% (inactive). Consider `O=C1CCCC=C1[C@H](CCc1ccccc1)OC(=O)c1ccc(Br)cc1`, for which the “activity, negative = inhibition” value was -4.24% [at 11.4 µM] (inactive). Usually AC50 stands for the concentration giving half of the maximal activity seen. `COc1cc(OC)cc(C(=O)NCC(=O)OC2CCOC2=O)c1` (stereo not given): the “activity, negative = inhibition” value is -8.8% (inactive).
